In PubChem BioAssay (NCATS):
Results filed as inconclusive are left out. Active and inactive are the calls of the source. Calls come from the whole dose curve; as a rule, active = well fitted curve in the direction sought with a large enough effect; inconclusive = small, poorly fitted or top-dose-only effect, or another doubt; inactive = no such curve, though single readings can be large; an effect the other way counts as inactive or inconclusive.

What was measured:
[1] = Quantitative High-Throughput drug screen in 47 multiple myeloma cell lines against the NCATS MIPE library collection: KMS12BM_JCRB cell viability assay (AID 1918971); note: nearly all actives have a fitted effect of over 35% in size
Outline: (§1)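 Myeloma cell lines, 500 cells per well, exposed to MIPE 4.0 library compounds for 48 h at 37C, 5% CO2. Viability from ATP by CellTiter-Glo luminescence; normalised to DMSO (100%) and media-only (0%) wells.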

[2] = Quantitative High-Throughput drug screen in 47 multiple myeloma cell lines against the NCATS MIPE library collection: KMS20_JCRB cell viability assay (AID 1918973); note: nearly all actives have a fitted effect of over 45% in size
Outline: (§2)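 Relative luminescence from CellTiter-Glo served as the viability signal, referenced to DMSO-treated (100%) and cell-free medium (0%) controls. Treatment lasted 48 hours at 37C with 500 cells per well.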

[3] = Quantitative High-Throughput drug screen in 47 multiple myeloma cell lines against the NCATS MIPE library collection: KMS26_JCRB cell viability assay (AID 1918975); note: nearly all actives have a fitted effect of over 45% in size
Outline: as §1

[4] = Quantitative High-Throughput drug screen in 47 multiple myeloma cell lines against the NCATS MIPE library collection: MMM1_PLB cell viability assay (AID 1918976); note: nearly all actives have a fitted effect of over 35% in size
Outline: (§3)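 500 cells/well; MIPE 4.0 drugs pin-transferred; 48 h, 37C, 5% CO2. CellTiter-Glo, 5 min RT, luminescence. Controls: DMSO 100%, media 0%.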

[5] = Quantitative High-Throughput drug screen in 47 multiple myeloma cell lines against the NCATS MIPE library collection: MOLP8_DSMZ cell viability assay (AID 1918977); note: nearly all actives have a fitted effect of over 45% in size
Outline: as §3

[6] = Quantitative High-Throughput drug screen in 47 multiple myeloma cell lines against the NCATS MIPE library collection: OCIMY1_PLB cell viability assay (AID 1918979); note: nearly all actives have a fitted effect of over 35% in size
Outline: as §3

[7] = Quantitative High-Throughput drug screen in 47 multiple myeloma cell lines against the NCATS MIPE library collection: MM1S_ATCC cell viability assay (AID 1918980); note: nearly all actives have a fitted effect of over 45% in size
Outline: as §3

[8] = Quantitative High-Throughput drug screen in 47 multiple myeloma cell lines against the NCATS MIPE library collection: MM1R_ATCC cell viability assay (AID 1918981); note: nearly all actives have a fitted effect of over 35% in size
Outline: as §3

[9] = Quantitative High-Throughput drug screen in 47 multiple myeloma cell lines against the NCATS MIPE library collection: LP1_DSMZ cell viability assay (AID 1918982); note: nearly all actives have a fitted effect of over 35% in size
Outline: as §3

[10] = Quantitative High-Throughput drug screen in 47 multiple myeloma cell lines against the NCATS MIPE library collection: L363_DSMZ cell viability assay (AID 1918984); settings: L363 myeloma viability, CellTiter-Glo ATP luminescence, 48 h; viability (% of control): at 45.8 µM (top of the series); note: nearly all actives have a fitted effect of over 40% in size
Outline: as §3

[11] = Quantitative High-Throughput drug screen in 47 multiple myeloma cell lines against the NCATS MIPE library collection: OCIMY7_PLB cell viability assay (AID 1918987); settings: OCI-MY7 myeloma viability, CellTiter-Glo ATP, 48 h; viability (% of DMSO): at 45.8 µM (top of the series); note: nearly all actives have a fitted effect of over 65% in size
Outline: as §3

[12] = Quantitative High-Throughput drug screen in 47 multiple myeloma cell lines against the NCATS MIPE library collection: OCIMY5_PLB cell viability assay (AID 1918988); note: nearly all actives have a fitted effect of over 65% in size
Outline: as §3

[13] = Quantitative High-Throughput drug screen in 47 multiple myeloma cell lines against the NCATS MIPE library collection: OPM1_PLB cell viability assay (AID 1918989); note: nearly all actives have a fitted effect of over 40% in size
Outline: as §3

[14] = Quantitative High-Throughput drug screen in 47 multiple myeloma cell lines against the NCATS MIPE library collection: SKMM1_PLB cell viability assay (AID 1919863); settings: SKMM1 myeloma viability, CellTiter-Glo ATP, 48 h; viability: active compounds read low; note: nearly all actives have a fitted effect of over 35% in size
Outline: as §3

[15] = Quantitative High-Throughput drug screen in 47 multiple myeloma cell lines against the NCATS MIPE library collection: KMS21BM_JCRB cell viability assay (AID 1918974); settings: ATP luminescence, 48 h; viability: at 45.8 µM (top of the series)
Outline: as §2

[16] = Quantitative High-Throughput drug screen in 47 multiple myeloma cell lines against the NCATS MIPE library collection: NCIH929_DSMZ cell viability assay (AID 1918978); note: nearly all actives have a fitted effect of over 35% in size
Outline: as §3

[17] = Quantitative High-Throughput drug screen in 47 multiple myeloma cell lines against the NCATS MIPE library collection: KMS12PE_JCRB cell viability assay (AID 1918972); note: nearly all actives have a fitted effect of over 30% in size
Outline: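 CellTiter-Glo luminescence (ATP) after 48 h compound exposure, 37C/5% CO2; 500 cells/well; MIPE 4.0 approved/investigational drugs pinned in; DMSO = 100%, media only = 0% viability.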

[18] = Quantitative High-Throughput drug screen in 47 multiple myeloma cell lines against the NCATS MIPE library collection: KMS28PE_JCRB cell viability assay (AID 1918983); note: nearly all actives have a fitted effect of over 35% in size
Outline: as §3

[19] = Quantitative High-Throughput drug screen in 47 multiple myeloma cell lines against the NCATS MIPE library collection: U266_ATCC cell viability assay (AID 1919864); note: nearly all actives have a fitted effect of over 35% in size
Outline: as §3

[20] = Quantitative High-Throughput drug screen in 47 multiple myeloma cell lines against the NCATS MIPE library collection: KMS34_JCRB cell viability assay (AID 1918985); note: nearly all actives have a fitted effect of over 40% in size
Outline: as §3
Potency is the fitted concentration of half-maximal effect.

C[C@H]1COC2=C1C(=O)C(=O)c1c2ccc2c1CCCC2(C)C
active: Potency [1] 18.7 µM | Potency [2] 10.5 µM | Potency [3] 29.6 µM | Potency [4] 13.2 µM | Potency [5] 20.9 µM | Potency [7] 26.4 µM | Potency [8] 20.9 µM | Potency [9] 18.7 µM | Potency [11] 13.2 µM | Potency [12] 20.9 µM | Potency [13] 20.9 µM | Potency [14] 14.8 µM
inactive: Potency [6] | Potency [10]

CCc1cccc(CC)c1NC(=O)N1Cc2[nH]nc(NC(=O)c3ccc(N4CCN(C)CC4)cc3)c2C1
inactive: Potency [4]
active: Potency [1] 18.7 µM | Potency [2] 14.8 µM | Potency [15] 3.72 µM | Potency [5] 16.6 µM | Potency [16] 16.6 µM | Potency [8] 14.8 µM | Potency [11] 10.5 µM | Potency [12] 1.66 µM | Potency [13] 0.833 µM

OC[C@H]1O[C@@H](OCCc2ccc(O)cc2)[C@H](O)[C@@H](O)[C@H]1O
inactive: Potency [1] | Potency [17] | Potency [5] | Potency [6] | Potency [8] | Potency [9] | Potency [10]
active: Potency [7] 20.9 µM | Potency [13] 29.6 µM

CN(C(Cc1ccc(OS(=O)(=O)c2cccc3cnccc23)cc1)C(=O)N1CCN(c2ccccc2)CC1)S(=O)(=O)c1cccc2cnccc12 (stereo not drawn)
active: Potency [1] 10.5 µM | Potency [2] 2.64 µM | Potency [3] 14.8 µM | Potency [4] 5.9 µM | Potency [16] 16.6 µM | Potency [6] 7.43 µM | Potency [7] 5.26 µM | Potency [8] 16.6 µM | Potency [18] 10.5 µM | Potency [11] 4.69 µM | Potency [12] 13.2 µM | Potency [13] 3.72 µM | Potency [14] 9.35 µM | Potency [19] 13.2 µM

COc1c(C)cnc(Cn2cnc3c(Cl)nc(N)nc32)c1C
active: Potency [1] 0.187 µM | Potency [2] 0.209 µM | Potency [3] 0.209 µM | Potency [4] 0.935 µM | Potency [16] 0.187 µM | Potency [7] 0.332 µM | Potency [8] 0.235 µM | Potency [18] 0.235 µM | Potency [10] 0.0372 µM | Potency [20] 0.105 µM | Potency [11] 0.0418 µM | Potency [12] 0.0935 µM | Potency [13] 0.148 µM

CN(C)CCN(Cc1ccc(Cl)cc1)c1ccccn1
inactive: Potency [1] | Potency [17] | Potency [6] | Potency [8] | Potency [9] | Potency [10] | Potency [20]
active: Potency [16] 10.5 µM | Potency [7] 16.6 µM | Potency [18] 5.9 µM | Potency [11] 14.8 µM

CCC(=C(c1ccc(O)cc1)c1ccc(OCCNC)cc1)c1ccccc1
active: Potency [1] 29.6 µM | Potency [2] 5.9 µM | Potency [3] 26.4 µM | Potency [4] 20.9 µM | Potency [5] 26.4 µM | Potency [16] 14.8 µM | Potency [6] 23.5 µM | Potency [7] 20.9 µM | Potency [8] 23.5 µM | Potency [20] 26.4 µM | Potency [11] 16.6 µM | Potency [12] 18.7 µM | Potency [13] 18.7 µM | Potency [19] 29.6 µM

O=C(O)C1=CC(O)C(O)[C@H](O)C1 (stereo partly drawn)
inactive: Potency [1] | Potency [17] | Potency [6] | Potency [7] | Potency [8] | Potency [9] | Potency [18] | Potency [20] | Potency [13] | viability [14] 118%

COc1ccc2nc3cc(Cl)ccc3c(Nc3cc(CN4CCCC4)c(O)c(CN4CCCC4)c3)c2n1
active: Potency [1] 11.8 µM | Potency [2] 20.9 µM | Potency [3] 16.6 µM | Potency [4] 14.8 µM | Potency [5] 16.6 µM | Potency [16] 18.7 µM | Potency [7] 20.9 µM | Potency [9] 20.9 µM | Potency [10] 16.6 µM | Potency [12] 18.7 µM | Potency [13] 23.5 µM | Potency [14] 14.8 µM

Cc1cnc(Nc2cccc(CN3CCOCC3)c2)nc1Nc1cccc(S(=O)(=O)NC(C)(C)C)c1
active: Potency [1] 5.26 µM | Potency [2] 2.96 µM | Potency [15] 0.833 µM | Potency [3] 18.7 µM | Potency [4] 18.7 µM | Potency [5] 2.96 µM | Potency [16] 1.87 µM | Potency [8] 10.5 µM | Potency [9] 14.8 µM | Potency [18] 14.8 µM | Potency [10] 5.26 µM | Potency [20] 3.32 µM | Potency [11] 1.05 µM | Potency [12] 3.72 µM | Potency [13] 1.48 µM | Potency [14] 7.43 µM
inactive: Potency [19]

CCNC(=O)[C@H]1O[C@@H](n2cnc3c(N)nc(NCCc4ccc(CCC(=O)O)cc4)nc32)[C@H](O)[C@H]1O
inactive: Potency [6]
active: Potency [1] 3.32 µM | Potency [17] 132 nM | Potency [16] 0.332 µM | Potency [7] 0.332 µM | Potency [8] 0.0526 µM | Potency [12] 0.0662 µM

Cc1[nH]c(C=C2C(=O)Nc3ccc(S(=O)(=O)N(C)c4cccc(Cl)c4)cc32)c(C)c1C(=O)N1CCN(C)CC1
active: Potency [1] 26.4 µM | Potency [2] 5.26 µM | Potency [3] 23.5 µM | Potency [4] 18.7 µM | Potency [16] 11.8 µM | Potency [7] 26.4 µM | Potency [8] 23.5 µM | Potency [9] 18.7 µM | Potency [18] 23.5 µM | Potency [20] 20.9 µM | Potency [11] 18.7 µM | Potency [14] 20.9 µM | Potency [19] 23.5 µM

C[C@@H]1CCO[C@H]2Cn3cc(C(=O)NCc4ccc(F)cc4F)c(=O)c(O)c3C(=O)N12
active: Potency [1] 20.9 µM | Potency [7] 20.9 µM | Potency [8] 23.5 µM | Potency [18] 23.5 µM | viability (% of control) [10] 92.8% | Potency [12] 20.9 µM | Potency [14] 26.4 µM
inactive: Potency [17] | Potency [6]
